Laboratory results published in PubChem BioAssay AID1745848 (National Center for Advancing Translational Sciences (NCATS), 2022).
Hit rate of the full screen: of about 2,100 compounds, about 940 (45%) were called active. Roughly 48% stayed inconclusive and do not appear here. Calls follow the shape of the dose curve; as a rule, active = well fitted inhibition curve with a large enough effect; inconclusive = small, poorly fitted or top-dose-only effect; inactive = no such curve, though single readings can be large or run the other way. So high a share suggests a set chosen from earlier hits. Some of the results follow.
Potency is read from the fitted curve at half-maximal effect.

Experiment: Confirmatory qHTS for Inhibitors of ATXN expression; also: nearly all actives have a fitted effect of over 65% in size;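 as to activity change, negative = inhibition: 0% = DMSO vehicle wells and -100% = medium-only wells without cells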
Settings: ATXN2-luciferase reporter cells, luminescence, 24 h; series mostly up to 11.5 µM; activity change, negative = inhibition: at the top concentration
How it was run: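 Cells carrying ATXN2-luciferase reporter exposed 24 h at 37 C to compound. Viability then read by CellTiter-Fluor (25 uM GF-AFC, 30 min), followed by SteadyGlo luminescence; medium-only wells set 100% inhibition.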
In the case of CCCCCCc1cc2cc(C(=O)Nc3ccccc3)c(=O)oc2cc1O, the Potency is reported as 0.794 µM (active).
For O=C(OCCN1C(=O)c2cccc3c(N4CCOCC4)ccc(c23)C1=O)c1ccccc1Cl, the Potency was 5.01 µM (active).
With O=C(N/N=C/c1cc(Br)cc(Cl)c1O)c1ccc2c(c1)OCO2 the Potency was 3.98 µM (active).
For Cc1cccc2sc(NNC(=O)c3ccc(S(=O)(=O)N4CC(C)CC(C)C4)cc3)nc12 (centres undefined), the Potency was 2 µM (active).
In the case of N#Cc1c(Oc2ccc3ccccc3c2)sc(C(=O)c2ccccc2)c1N, the Potency is reported as 14.1 µM (active).
With Cc1ccc(C(NC(=O)C2CCN(Cc3ccc(Cl)c(Cl)c3)CC2)c2ccccn2)cc1 (centres undefined) the Potency was 28.2 µM (active).
With CCN1CCN(C(=S)c2ccc(-c3ccccc3)cc2)CC1 the Potency was 1.58 µM (active).
With O=C(Nc1ccc(OCC(F)(F)C(F)F)c(C(F)(F)F)c1)c1ccc(Cl)cc1 the Potency was 3.55 µM (active).
In the case of Cc1cc(C)c(S(=O)(=O)/N=C2\C=C(Nc3ccc(C(=O)O)cc3)C(=O)c3ccccc32)c(C)c1, the Potency is reported as 1.78 µM (active).
With CC(C)(C)c1ccc(C(=O)N2CCCCCC2=O)cc1 the Potency was 1.78 µM (active).
With Cc1ccc(N2CC(C(=O)Nc3nccs3)CC2=O)cc1Cl (centres undefined) the Potency was 2.24 µM (active).
In the case of COCCCNCCCOc1ccc(Cl)cc1C(C)(C)C, the Potency is reported as 15.8 µM (active).
In the case of COc1cccc(NC(=O)CSc2nc3ncc(Br)cc3[nH]2)c1, the Potency is reported as 3.98 µM (active).
With N#Cc1c(N)n(C2OC(CO)C(O)C2O)c2ncnc(N)c12 (centres undefined) the Potency was 0.398 µM (active).
For Cc1[nH]n(-c2ccccc2)c(=O)c1C=Nc1cccc2cccnc12, the Potency was 1.78 µM (active).
With CC1=C(CC[C@@H](C)CO)OC2CC3C4CCC5CC(O)CCC5(C)C4CC(=O)C3(C)C12 (some centres undefined) the Potency was 3.16 µM (active).
For O=C(N/N=C/c1cc(Br)ccc1O)C(c1ccncc1)N1CCOCC1 (centres undefined), the Potency was 14.1 µM (active).
For COc1ccc(C2CC(c3ccccc3C(F)(F)F)=NN2c2ccc(S(N)(=O)=O)cc2)cc1 (centres undefined), the Potency was 25.1 µM (active).
For Cc1ccccc1NC(=O)CSc1n[nH]c(-c2ccccn2)n1, the Potency was 14.1 µM (active).
In the case of O=C(Nc1ccc(Cl)cc1)Nc1ccc(N2CCCC2)c(S(=O)(=O)Nc2ccccc2Cl)c1, the Potency is reported as 3.55 µM (active).
For O=C(c1cnc(N2CCN(c3ccccn3)CC2)c2ccccc12)N1CCN(c2cccc(Cl)c2)CC1, the Potency was 6.31 µM (active).
With Cc1ccc(/C=C2/SC(=S)N(CCCC(=O)Nc3ccc(O)cc3)C2=O)cc1 the Potency was 1.41 µM (active).
For CCN1C(=O)/C(=C/c2nc3ccccc3c(=O)n2-c2ccccc2)c2ccccc21, the Potency was 25.1 µM (active).
With COc1ccc(-c2nnc(NC(=O)c3ccc(S(=O)(=O)N4COCC4(C)C)cc3)o2)cc1 the Potency was 2.51 µM (active).
For O=C(NC1=CC(=O)c2ccccc2C1=O)c1ccccc1, the Potency was 14.1 µM (active).
For CC(C)C[C@H](N)c1cn([C@@H](CCCCN)C(=O)N2CCNCC2)nn1, the “activity change, negative = inhibition” value was -10.6% (inactive).
For Cc1ccc(Nc2c(-c3ccccn3)nc3cc(C)ccn23)cc1, the Potency was 3.55 µM (active).
In the case of c1ccc(Cn2c(-c3ccccc3)c[n+]3c2SCCC3)cc1, the “activity change, negative = inhibition” value is reported as -25.9% [at 57.5 µM] (inactive).
For Cn1nnnc1Sc1ncnc2scc(Br)c12, the Potency was 28.2 µM (active).
In the case of O=C(/C=C/c1ccccc1)c1cc(Br)ccc(=O)c1O, the Potency is reported as 28.2 µM (active).
For Cc1cc(C)cc(NC(=O)c2ccc([N+](=O)[O-])o2)c1, the Potency was 2.82 µM (active).
For Cc1cccc(NC(=O)c2cc(-c3ccccn3)nc3ccccc23)c1C, the Potency was 17.8 µM (active).
For CCCCOc1ccc(NC2=NC3(CCCC3)N=C(N)N2)cc1, the “activity change, negative = inhibition” value was -18% [at 57.5 µM] (inactive).
For CCOc1ccccc1N1CCN(c2ncnc3scc(-c4ccc(OC)cc4)c23)CC1, the Potency was 28.2 µM (active).
In the case of COc1ccc(N2CCN(C(=O)c3cc4c(C)nc5ccccc5c4o3)CC2)cc1, the Potency is reported as 25.1 µM (active).
In the case of Cc1cc(C)cc(NC(=O)CSc2nc3[nH]ncc3c(=O)[nH]2)c1, the Potency is reported as 2.51 µM (active).
With NC(Cc1ccccc1)c1csc(Nc2ccc(C(F)(F)F)cn2)n1 (centres undefined) the Potency was 31.6 µM (active).
In the case of CCC(=O)NC(=S)NNC(=O)c1ccc(OC)cc1, the Potency is reported as 15.8 µM (active).
For CCn1c2ccccc2c2cc(/C=N/NC(=O)c3ccncc3)ccc21, the Potency was 1.41 µM (active).
With CC(C)CCNC(=O)COc1cccc2c1OC(C)(C)C2 the “activity change, negative = inhibition” value was -12% [at 57.5 µM] (inactive).
In the case of CCCC[C@@H](CNC)NC[C@H](NCCCCC1CCCCC1)C(C)C, the Potency is reported as 28.2 µM (active).
For Cc1ccc(C(=O)NC(C)CCc2ccccc2)cc1S(=O)(=O)N1CCOCC1 (centres undefined), the Potency was 15.8 µM (active).
With Cc1cc(N/N=C/c2ccc(O)cc2O)nc(-n2nc(C)cc2C)n1 the Potency was 5.01 µM (active).
For COc1cccc(/C=N/NC(=O)CNC(=O)C2COc3ccccc3O2)c1O (centres undefined), the Potency was 8.91 µM (active).
For CCN(CC)c1nc(-c2ccccn2)nc(-c2ccccc2)c1C#N, the Potency was 7.08 µM (active).
With Cc1cc(C2=NNC(=NC3CC3)SC2)c(C)n1-c1ccccc1F the Potency was 0.126 µM (active).
With COc1cc(C#Cc2c(-c3cncn3C)n(C)c3ccc(-c4cnc(OC)nc4)cc23)cc(OC)c1 the Potency was 3.16 µM (active).
In the case of CC(=O)Oc1ccc(N(C(C)=O)S(=O)(=O)c2ccc(C)cc2C)c2ccccc12, the Potency is reported as 31.6 µM (active).
In the case of NC(Cc1ccc(F)cc1)c1csc(Nc2cc(NCc3ccco3)ncn2)n1 (centres undefined), the “activity change, negative = inhibition” value is reported as 40.8% (inactive).
With COc1ccccc1C(CCNCc1ccccc1)c1ccc(OC(C)C)cc1 (centres undefined) the Potency was 3.98 µM (active).
For CCCCNC(=NCc1cccc(C(F)(F)F)c1)Nc1ccccc1, the Potency was 3.16 µM (active).
In the case of Cc1ccc(C(=O)N/C(=C/c2ccc(-c3ccc([N+](=O)[O-])cc3)o2)C(=O)NCCCN(C)C)cc1, the Potency is reported as 25.1 µM (active).
In the case of CCOC(=O)c1c(NC(=O)C(Sc2ccccc2)c2ccccc2)sc(C(=O)N(C)C)c1C (centres undefined), the Potency is reported as 25.1 µM (active).
With Cc1c(C(=O)NCc2ccc(C(F)(F)F)cc2)sc(=O)n1Cc1cccc(F)c1 the “activity change, negative = inhibition” value was -26.9% [at 57.5 µM] (inactive).
For CC(=O)NC(c1ccc(C(C)C)cc1)c1ccc2cccnc2c1O (centres undefined), the Potency was 0.631 µM (active).
In the case of CCC(C)(C)c1ccc(OCCCC[n+]2ccccc2)c(C(C)(C)CC)c1, the Potency is reported as 3.16 µM (active).
For CN(C)CCNc1ccc2nnn3c4ccc(O)cc4c(=O)c1c23, the Potency was 2 µM (active).
In the case of Cn1c(CCc2nc3ccccc3[nH]2)nnc1SCC#N, the “activity change, negative = inhibition” value is reported as -2.57% [at 57.5 µM] (inactive).
In the case of O=C(NN=Cc1c(O)ccc2ccccc12)c1ccc2c(c1)OCO2, the Potency is reported as 2 µM (active).
With FC(F)(F)c1cc(-c2ccccn2)nc2cc(-c3ccccc3)nn12 the “activity change, negative = inhibition” value was -7.24% [at 57.5 µM] (inactive).
With COc1ccc(N2C3=C(CC4=C2CC(C)(C)CC4=O)C(=O)CC(C)(C)C3)cc1 the “activity change, negative = inhibition” value was 0.241% (inactive).
For CC(C)(CC(=O)N1CCN(c2ccc(Cl)cc2)CC1)CC1=NS(=O)(=O)c2ccccc2N1, the Potency was 2.51 µM (active).
In the case of O=C(CSc1n[nH]c(-c2ccccn2)n1)Nc1ccc(F)cc1, the Potency is reported as 8.91 µM (active).
For COc1ccc(C(NC(C)=O)c2cc(Cl)c3cccnc3c2O)cc1 (centres undefined), the Potency was 1.78 µM (active).
For S=C(NCCCN1CCOCC1)N1CCN(c2nc(-c3ccccc3)cs2)CC1, the Potency was 11.2 µM (active).
With Cc1cccc(NC2=Nc3ccccc3N3C2=Nc2c(c(C)nn2-c2ccccc2)C3c2ccc(O)c(O)c2)c1 (centres undefined) the Potency was 3.55 µM (active).
For CCc1cc(-c2[nH]ncc2-c2ccc(OC)cc2)c(O)cc1O, the Potency was 3.98 µM (active).
For Cc1ccc(C)c(S(=O)(=O)N2CCN(c3ncnc4sccc34)CC2)c1, the Potency was 0.631 µM (active).
For CCc1ccc(N(CC)C(=O)c2ccc3c(Cl)c4c(nc3c2)CCC4)cc1, the Potency was 3.55 µM (active).
With Cc1[nH]c2ccccc2c1C1=NNC(=Nc2ccc(F)cc2)SC1 the Potency was 31.6 µM (active).
In the case of O=C(N/N=C/c1ccc([N+](=O)[O-])s1)c1ccccc1Br, the Potency is reported as 14.1 µM (active).
In the case of CC(=O)N1CCN(c2ccc(Oc3ccc([N+](=O)[O-])c(C(F)(F)F)c3)cc2)CC1, the Potency is reported as 11.2 µM (active).
With O=C(c1cc(COc2cccc(C(F)(F)F)c2)on1)N1CCC(c2ccncc2)CC1 the “activity change, negative = inhibition” value was -5.04% (inactive).
For C/C(=N\NC(=O)C(C)n1nc(C)c([N+](=O)[O-])c1C)c1ccccc1O (centres undefined), the Potency was 3.16 µM (active).
For Cn1c(NCCN2CCCC2)nc2cc(-c3ccsc3)sc2c1=O, the Potency was 28.2 µM (active).
In the case of O=c1c2ccccc2sc2nc(CCl)nn12, the Potency is reported as 3.16 µM (active).
In the case of CCN(CC)c1ccc(/C=N/NC(=O)Cc2cccs2)c(O)c1, the Potency is reported as 2.82 µM (active).
In the case of Cc1ccc(NC(=O)CNc2cccc(Br)c2)cc1S(=O)(=O)N1CCOCC1, the “activity change, negative = inhibition” value is reported as -21.3% (inactive).
In the case of Cc1cc(C(=O)N/N=C/c2ccc([N+](=O)[O-])s2)n[nH]1, the Potency is reported as 8.91 µM (active).
For COc1ccccc1N1CCN(Cc2cc(Br)c(O)c3ncccc23)CC1, the Potency was 3.55 µM (active).
For CCOc1cc(/C=C2\SC(=N)N(c3nccs3)C2=O)ccc1OCCN1CCOCC1, the Potency was 14.1 µM (active).
In the case of CN1CCC(NC(=O)c2cc(-c3cccc(Br)c3)nc3ccccc23)CC1, the Potency is reported as 25.1 µM (active).
For CCOc1ccc(/C=C/[N+](=O)[O-])c2ccccc12, the Potency was 15.8 µM (active).
In the case of Cn1c(CCN2CCN(c3ccccn3)CC2)nc2cc(NC(=O)COc3ccc(Cl)cc3)ccc21, the Potency is reported as 11.2 µM (active).
With NC(=Nc1nc(-c2ccccn2)cc2ccccc12)c1ccccn1 the Potency was 0.0562 µM (active).
For COc1cc(NS(=O)(=O)c2ccc(N/C=C(\C#N)c3nc4cc(Cl)ccc4o3)cc2)nc(OC)n1, the Potency was 3.98 µM (active).
In the case of Cc1nc(-c2ccc(F)cc2)c(CC(=O)N(C)CC(=O)Nc2ccc(Cl)c(C(F)(F)F)c2)s1, the Potency is reported as 25.1 µM (active).
For Cc1ccc(C)c(NC(=O)c2ccccc2NS(=O)(=O)c2cc([N+](=O)[O-])ccc2C)c1, the Potency was 2.51 µM (active).
With CCCCOc1ccccc1NC(=O)Cn1c(-c2nonc2N)nc2ccccc21 the Potency was 3.98 µM (active).
